Assay results: PubChem BioAssay (NCI)
The panel holds about 79,000 compounds, 15% with a hit somewhere; the sample as a whole holds those more often. Unmarked numbers belong to inactive results. Calls of active or inactive are those of the source. Rule as the data show it: active = growth inhibition above about 70%; inactive = the rest.

assay: NCI Yeast Anticancer Drug Screen. Data for the bub3 strain (AID 167); details: S. cerevisiae bub3 mutant strain, at 50.0 µM, stronger effect = higher value
In short: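 Growth of a checkpoint-deficient yeast mutant is measured after compound exposure. Values represent inhibition relative to vehicle.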

SMILES	growth inhibition
O=Cc1ccccc1C=O	24.4%
C1=CCN([B-](c2ccccc2)[C+]2CCCCC2)C=C1	-11.4%
CC/C(=C(\c1ccccc1)c1ccc(OCC[N+](C)(C)C)cc1)c1ccccc1	91.5% (active)
O=S(=O)(c1cccc(C(F)(F)F)c1)N1c2ccccc2-n2cccc2C1c1cccnc1 (configuration not stated)	94.7% (active)
Nc1ccc2c(c1)C(=O)c1c(F)cccc1-2	9%
CN(C)/C(=N/C(=S)Nc1ccccc1)SCc1ccccc1	99.5% (active)
CCN(CC)C(=S)N/N=C(\C)c1ccccc1O	93.3% (active)
CC(C)OC(=O)NNc1cc(Cl)ccc1Cl	99% (active)
CC(C)CCC[C@@H](C)[C@H]1CC[C@H]2[C@@H]3CC[C@H]4C[C@H](N)CC[C@]4(C)[C@H]3CC[C@]12C	15.1%
O=C1c2ccccc2-c2ccc(N=Cc3ccccc3)cc21	31.6%

same assay, conditions: S. cerevisiae bub3 mutant strain, at 100.0 µM, stronger effect = higher value

SMILES	growth inhibition
COc1ccc2nc3cccc([N+](=O)[O-])c3c(NCCNCCN(C)C)c2c1	-5%
Cc1cccc(/C=N/NC(=S)NC2CCCCC2)n1	20%
COC(=O)C(=O)c1c(-c2ccc(Cl)c(Cl)c2)[nH]c2[nH]n(-c3ccccc3)c(=O)c2c1=O	55%
c1ccc([P+](CCN2Cc3ccccc3C2)(c2ccccc2)c2ccccc2)cc1	94% (active)
Cc1cc(C)c2[s+]snc2c1	30%
CC(C)(Br)C(=O)/C=C/c1ccccc1	7%
Cc1ccc(S(=O)(=O)NC(=O)C2C(=O)CC3(CCCCC3)CC2=O)cc1	74% (active)
NC(=S)N1N=C2c3ccccc3CC[C@H]2[C@@H]1c1ccc(Cl)cc1	89% (active)
O=[N+]([O-])/C=C/c1cc2ccc3ccccc3c2[nH]1	91% (active)
O=C1C(=C2CCCC2)CCC1CN1CCCCC1 (configuration not stated)	97% (active)
OC(CC(O)(C(F)(F)F)C(F)(F)F)c1ccc(C(O)CC(O)(C(F)(F)F)C(F)(F)F)cc1 (configuration not stated)	99% (active)
COc1cc2c(cc1OC)[C@@H](Nc1ccc(C#N)cc1)C1COC(=O)[C@@H]1C2c1cc(OC)c(O)c(OC)c1 (some centres not stated)	78% (active)
O=c1cccccc1[O-].O=c1cccccc1[O-].O=c1cccccc1[O-].[Eu+3]	98% (active)
O=C1c2ccccc2C(=O)c2sc(Nc3ccccc3Cl)nc21	97% (active)
NC(CCCCCCCCCCCCC(N)C(=O)c1ccccc1)C(=O)c1ccccc1 (configuration not stated)	91% (active)
CC1=C(C)C(=O)C2=C(OCCO2)C1=O	48%
c1ccc(-c2cc(C3CO3)c3ccccc3n2)cc1 (configuration not stated)	99% (active)
S=C1C(=Nc2ccccc2)N(c2ccccc2)/C(=N\c2ccccn2)N1c1ccccc1	99% (active)

SMILES	growth inhibition
CCC(OC(C)=O)C1CC(C(C)C)CCC1C (configuration not stated)	84% (active)
CC(C)=CCc1c2c(c(O)c3c(=O)c(-c4ccc(O)c(O)c4)coc13)C=CC(C)(C)O2	87% (active)
O=C(NC(N1CCN(c2cc3c(cc2F)c(=O)c(C(=O)O)cn3C2CC2)CC1)(C(F)(F)F)C(F)(F)F)c1ccccc1	48%
Fc1cc(F)c(F)c(S)c1F	99% (active)
COc1ccc2cc3c4cc5c(cc4cc[n+]3cc2c1OC)OCO5	98% (active)
CCCCCCCCNCCCCCCCC	99% (active)
Nc1cc(Cl)ccc1Nc1ccccc1	93% (active)
O=C(/C(=C/c1ccc(O)cc1)c1ccccc1)c1ccccc1	90% (active)
O=Cc1ccccc1C=O	81% (active)
C1=CCN([B-](c2ccccc2)[C+]2CCCCC2)C=C1	97% (active)
CC/C(=C(\c1ccccc1)c1ccc(OCC[N+](C)(C)C)cc1)c1ccccc1	99% (active)
O=S(=O)(c1cccc(C(F)(F)F)c1)N1c2ccccc2-n2cccc2C1c1cccnc1 (configuration not stated)	90% (active)
Nc1ccc2c(c1)C(=O)c1c(F)cccc1-2	37%
CN(C)/C(=N/C(=S)Nc1ccccc1)SCc1ccccc1	14%
CCN(CC)C(=S)N/N=C(\C)c1ccccc1O	99% (active)
CC(C)OC(=O)NNc1cc(Cl)ccc1Cl	47%
CC(C)CCC[C@@H](C)[C@H]1CC[C@H]2[C@@H]3CC[C@H]4C[C@H](N)CC[C@]4(C)[C@H]3CC[C@]12C	-2%
O=C1c2ccccc2-c2ccc(N=Cc3ccccc3)cc21	54%

assay: NCI Yeast Anticancer Drug Screen. Data for the wt2 strain (AID 169);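 also: 0% = growth of vehicle-treated yeast cultures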; details: S. cerevisiae wt2 strain growth inhibition; at 1.2 µM; stronger effect = higher value
In short: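 The panel's yeast strains carry defined changes in DNA repair or cell cycle genes. Each strain is grown with compound, and growth loss is scored relative to vehicle.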

SMILES	growth inhibition [%]
COc1ccc2nc3cccc([N+](=O)[O-])c3c(NCCNCCN(C)C)c2c1	-2
Cc1cccc(/C=N/NC(=S)NC2CCCCC2)n1	-4
COC(=O)C(=O)c1c(-c2ccc(Cl)c(Cl)c2)[nH]c2[nH]n(-c3ccccc3)c(=O)c2c1=O	0
c1ccc([P+](CCN2Cc3ccccc3C2)(c2ccccc2)c2ccccc2)cc1	-45
Cc1cc(C)c2[s+]snc2c1	-2
CC(C)(Br)C(=O)/C=C/c1ccccc1	0
Cc1ccc(S(=O)(=O)NC(=O)C2C(=O)CC3(CCCCC3)CC2=O)cc1	-39
NC(=S)N1N=C2c3ccccc3CC[C@H]2[C@@H]1c1ccc(Cl)cc1	8
O=[N+]([O-])/C=C/c1cc2ccc3ccccc3c2[nH]1	26
O=C1C(=C2CCCC2)CCC1CN1CCCCC1 (configuration not stated)	-17
OC(CC(O)(C(F)(F)F)C(F)(F)F)c1ccc(C(O)CC(O)(C(F)(F)F)C(F)(F)F)cc1 (configuration not stated)	-1
COc1cc2c(cc1OC)[C@@H](Nc1ccc(C#N)cc1)C1COC(=O)[C@@H]1C2c1cc(OC)c(O)c(OC)c1 (some centres not stated)	6
O=c1cccccc1[O-].O=c1cccccc1[O-].O=c1cccccc1[O-].[Eu+3]	1
O=C1c2ccccc2C(=O)c2sc(Nc3ccccc3Cl)nc21	1
NC(CCCCCCCCCCCCC(N)C(=O)c1ccccc1)C(=O)c1ccccc1 (configuration not stated)	-4
CC1=C(C)C(=O)C2=C(OCCO2)C1=O	-9
c1ccc(-c2cc(C3CO3)c3ccccc3n2)cc1 (configuration not stated)	-1
S=C1C(=Nc2ccccc2)N(c2ccccc2)/C(=N\c2ccccn2)N1c1ccccc1	-4

SMILES	growth inhibition [%]
CCC(OC(C)=O)C1CC(C(C)C)CCC1C (configuration not stated)	-1
CC(C)=CCc1c2c(c(O)c3c(=O)c(-c4ccc(O)c(O)c4)coc13)C=CC(C)(C)O2	-50
O=C(NC(N1CCN(c2cc3c(cc2F)c(=O)c(C(=O)O)cn3C2CC2)CC1)(C(F)(F)F)C(F)(F)F)c1ccccc1	-2
Fc1cc(F)c(F)c(S)c1F	-48
COc1ccc2cc3c4cc5c(cc4cc[n+]3cc2c1OC)OCO5	38
CCCCCCCCNCCCCCCCC	0
Nc1cc(Cl)ccc1Nc1ccccc1	-15
O=C(/C(=C/c1ccc(O)cc1)c1ccccc1)c1ccccc1	-38
O=Cc1ccccc1C=O	-20
C1=CCN([B-](c2ccccc2)[C+]2CCCCC2)C=C1	-1
CC/C(=C(\c1ccccc1)c1ccc(OCC[N+](C)(C)C)cc1)c1ccccc1	-2
O=S(=O)(c1cccc(C(F)(F)F)c1)N1c2ccccc2-n2cccc2C1c1cccnc1 (configuration not stated)	-23
Nc1ccc2c(c1)C(=O)c1c(F)cccc1-2	-1
CN(C)/C(=N/C(=S)Nc1ccccc1)SCc1ccccc1	-2
CCN(CC)C(=S)N/N=C(\C)c1ccccc1O	-37
CC(C)OC(=O)NNc1cc(Cl)ccc1Cl	3
CC(C)CCC[C@@H](C)[C@H]1CC[C@H]2[C@@H]3CC[C@H]4C[C@H](N)CC[C@]4(C)[C@H]3CC[C@]12C	8
O=C1c2ccccc2-c2ccc(N=Cc3ccccc3)cc21	5
